Experimental data from PubChem BioAssay (NCATS).
Inconclusive results are not listed. Unmarked numbers belong to inactive results. Activity calls are given as the source filed them. Calls follow the shape of the dose curve; as a rule, active = well fitted cell-killing curve with a large enough effect; inconclusive = small, poorly fitted or top-dose-only effect, or effect the other way; inactive = no such curve, though single readings can be large or run the other way.

Tests used:
[1] = Quantitative High-Throughput drug screen in 47 multiple myeloma cell lines against the NCATS MIPE library collection: LP1_DSMZ cell viability assay (AID 1918982); also: nearly all actives have a fitted effect of over 35% in size
How it was run: (§1)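 ATP-based CellTiter-Glo luminescence after 48 h drug exposure (37 °C, 5% CO2) of 500 myeloma cells per well. DMSO-only wells set 100% viability, media-only wells 0%; MIPE 4.0 library added by pin tool.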

[2] = Quantitative High-Throughput drug screen in 47 multiple myeloma cell lines against the NCATS MIPE library collection: KMS34_JCRB cell viability assay (AID 1918985); also: nearly all actives have a fitted effect of over 40% in size
How it was run: as §1

[3] = Quantitative High-Throughput drug screen in 47 multiple myeloma cell lines against the NCATS MIPE library collection: OCIMY5_PLB cell viability assay (AID 1918988); also: nearly all actives have a fitted effect of over 65% in size
How it was run: as §1

[4] = Quantitative High-Throughput drug screen in 47 multiple myeloma cell lines against the NCATS MIPE library collection: OPM1_PLB cell viability assay (AID 1918989); also: nearly all actives have a fitted effect of over 40% in size
How it was run: as §1

[5] = Quantitative High-Throughput drug screen in 47 multiple myeloma cell lines against the NCATS MIPE library collection: SKMM1_PLB cell viability assay (AID 1919863); conditions: SKMM1 myeloma viability, CellTiter-Glo ATP, 48 h; viability: hits give low values; also: nearly all actives have a fitted effect of over 35% in size
How it was run: as §1

[6] = Quantitative High-Throughput drug screen in 47 multiple myeloma cell lines against the NCATS MIPE library collection: U266_ATCC cell viability assay (AID 1919864); also: nearly all actives have a fitted effect of over 35% in size
How it was run: as §1

[7] = Quantitative High-Throughput drug screen in 47 multiple myeloma cell lines against the NCATS MIPE library collection: XG6_PLB cell viability assay (AID 1919865); also: nearly all actives have a fitted effect of over 40% in size
How it was run: as §1

[8] = Quantitative High-Throughput drug screen in 47 multiple myeloma cell lines against the NCATS MIPE library collection: XG1_PLB cell viability assay (AID 1919866); also: nearly all actives have a fitted effect of over 35% in size
How it was run: as §1

[9] = Quantitative High-Throughput drug screen in 47 multiple myeloma cell lines against the NCATS MIPE library collection: VP6_DJ cell viability assay (AID 1919867); also: nearly all actives have a fitted effect of over 40% in size
How it was run: as §1

[10] = Quantitative High-Throughput drug screen in 47 multiple myeloma cell lines against the NCATS MIPE library collection: UTMC2_PLB cell viability assay (AID 1919868); conditions: CellTiter-Glo ATP luminescence, 48 h; viability (% of DMSO control): at 45.8 µM (top of the series); also: nearly all actives have a fitted effect of over 55% in size
How it was run: as §1

[11] = Quantitative High-Throughput drug screen in 47 multiple myeloma cell lines against the NCATS MIPE library collection: PCM6_Riken cell viability assay (AID 1919870); also: nearly all actives have a fitted effect of over 30% in size
How it was run: as §1

[12] = Quantitative High-Throughput drug screen in 47 multiple myeloma cell lines against the NCATS MIPE library collection: RPMI8226_ATCC cell viability assay (AID 1919871); also: nearly all actives have a fitted effect of over 30% in size
How it was run: as §1

[13] = Quantitative High-Throughput drug screen in 47 multiple myeloma cell lines against the NCATS MIPE library collection: OPM2_DSMZ cell viability assay (AID 1919872); also: nearly all actives have a fitted effect of over 30% in size
How it was run: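 Approved and investigational drugs from MIPE 4.0 were added by pin tool to 500 cells per well. After 48 hours at 37C, ATP-based CellTiter-Glo luminescence indicated remaining viability.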

[14] = Quantitative High-Throughput drug screen in 47 multiple myeloma cell lines against the NCATS MIPE library collection: KMS11_JCRBsus cell viability assay (AID 1919873); also: nearly all actives have a fitted effect of over 50% in size
How it was run: as §1

[15] = Quantitative High-Throughput drug screen in 47 multiple myeloma cell lines against the NCATS MIPE library collection: KMS28BM_JCRB cell viability assay (AID 1919874); also: nearly all actives have a fitted effect of over 35% in size
How it was run: as §1

[16] = Quantitative High-Throughput drug screen in 47 multiple myeloma cell lines against the NCATS MIPE library collection: KMS28PE_JCRB cell viability assay (AID 1918983); also: nearly all actives have a fitted effect of over 35% in size
How it was run: as §1

[17] = Quantitative High-Throughput drug screen in 47 multiple myeloma cell lines against the NCATS MIPE library collection: L363_DSMZ cell viability assay (AID 1918984); also: nearly all actives have a fitted effect of over 40% in size
How it was run: as §1

[18] = Quantitative High-Throughput drug screen in 47 multiple myeloma cell lines against the NCATS MIPE library collection: OCIMY7_PLB cell viability assay (AID 1918987); conditions: OCI-MY7 myeloma viability, CellTiter-Glo ATP, 48 h; viability (% of DMSO): at 45.8 µM (top of the series); also: nearly all actives have a fitted effect of over 65% in size
How it was run: as §1

[19] = Quantitative High-Throughput drug screen in 47 multiple myeloma cell lines against the NCATS MIPE library collection: PE2_PLB cell viability assay (AID 1919869); also: nearly all actives have a fitted effect of over 35% in size
How it was run: as §1
Potency is read from the fitted curve at half-maximal effect.

Compound	Potency [1]	Potency [2]	Potency [3]	Potency [4]	Potency [5]	Potency [6]	Potency [7]	Potency [8]	Potency [9]	Potency [10]	Potency [11]	Potency [12]	Potency [13]	Potency [14]	Potency [15]	Potency [16]	Potency [17]	Potency [18]	Potency [19]	viability [5] [%]
O=C(C=CC#Cc1cccc(NS(=O)(=O)c2ccccc2)c1)NO	0.935 µM (active)	0.935 µM (active)	1.18 µM (active)	2.35 µM (active)	2.35 µM (active)	2.09 µM (active)	5.26 µM (active)	1.87 µM (active)	1.18 µM (active)	0.833 µM (active)	1.66 µM (active)	2.64 µM (active)	2.35 µM (active)	662 nM (active)	0.833 µM (active)					
CC(=O)SCC(Cc1ccccc1)C(=O)NCC(=O)OCc1ccccc1 (stereo not given)		2.35 µM (active)	2.64 µM (active)	5.26 µM (active)	10.5 µM (active)		1.05 µM (active)	2.96 µM (active)	5.9 µM (active)	1.32 µM (active)	1.48 µM (active)		5.9 µM (active)		11.8 µM (active)	7.43 µM (active)	5900 nM (active)	3720 nM (active)	935 nM (active)	
NC(=O)Nc1sc(-c2ccc(F)cc2)cc1C(N)=O		2.64 µM (active)	2.09 µM (active)	0.833 µM (active)	11.8 µM (active)	13.2 µM (active)	0.0105 µM (active)	0.0469 µM (active)	1.32 µM (active)	0.743 µM (active)	0.833 µM (active)	5.9 µM (active)	18.7 µM (active)		4.69 µM (active)	18.7 µM (active)	83.3 nM (active)	662 nM (active)	372 nM (active)	
O=S(=O)(O)CCSSCCS(=O)(=O)O	inactive		inactive	inactive			inactive			inactive	inactive		inactive		inactive					
C[C@](Cc1c[nH]c2ccccc12)(NC(=O)OC1C2CC3CC(C2)CC1C3)C(=O)NC[C@H](NC(=O)CCC(=O)O)c1ccccc1 (stereo not given in full)	inactive		inactive			inactive						inactive	inactive	inactive	inactive				inactive	114
CC(C=CC1=C(C)CCCC1(C)C)=CC=CC(C)=CC(=O)Nc1ccc(O)cc1	17.1 µM (active)	17.1 µM (active)	9.59 µM (active)	3.4 µM (active)	19.1 µM (active)	38.2 µM (active)	13.6 µM (active)	15.2 µM (active)	12.1 µM (active)	15.2 µM (active)	13.6 µM (active)	24.1 µM (active)	17.1 µM (active)	19100 nM (active)	17.1 µM (active)				12100 nM (active)	
Nc1nc(=O)n([C@H]2C[C@H](O)[C@@H](CO)O2)cc1F	inactive	0.0026 µM (active)	inactive	0.0469 µM (active)				0.0118 µM (active)			0.059 µM (active)	inactive	inactive		inactive			526 nM (active)	inactive	129
CC(C)c1cc(C(C)C)c(CC(=O)NS(=O)(=O)Oc2c(C(C)C)cccc2C(C)C)c(C(C)C)c1	20.9 µM (active)	18.7 µM (active)	33.2 µM (active)	9.35 µM (active)	26.4 µM (active)	inactive				10.5 µM (active)			23.5 µM (active)		inactive				5900 nM (active)	
O=C(O)[C@H](CC(=O)N1C[C@@H]2CCCC[C@H]2C1)Cc1ccccc1	inactive			inactive		inactive				inactive	inactive		inactive	inactive	inactive				inactive	
OC[C@@H](O)[C@@H](O)[C@H](O)[C@@H](O)CO	inactive			inactive			inactive	inactive	inactive		inactive	inactive	inactive	inactive	inactive				inactive	122
N=c1ccn2c(n1)O[C@H]1[C@@H](O)[C@@H](CO)O[C@H]12	inactive				0.148 µM (active)	18.7 µM (active)		5.9 µM (active)	18.7 µM (active)	14.8 µM (active)			inactive	469 nM (active)				332 nM (active)	inactive	
COc1cc(OC)c(C=CS(=O)(=O)Cc2ccc(OC)c(NCC(=O)O)c2)c(OC)c1		0.209 µM (active)	0.59 µM (active)	0.332 µM (active)	0.235 µM (active)	0.526 µM (active)	0.833 µM (active)		0.372 µM (active)	0.166 µM (active)	0.418 µM (active)	1.66 µM (active)	0.372 µM (active)	93.5 nM (active)	0.132 µM (active)	0.469 µM (active)	46.9 nM (active)	264 nM (active)	469 nM (active)	
